# Reference: publication PMC7862700, “An all-to-all approach to the identification of sequence-specific readers for epigenetic DNA modifications on cytosine”
# What was measured:
# Assay in all cases: DAPPL (digital affinity profiling via proximity ligation, sequencing); 10 mM Tris-HCl pH 7.5, 50 mM NaCl, 1 mM DTT, 4% glycerol, room temperature, 30 min; GST-TFs on glutathione beads, 16-mer random dsDNA library, 0.1% formaldehyde crosslink after washing; high values mean tight binding
# FLI1 = target: T1, FLI1 (Homo sapiens, UniProt Q01543 1-452); details: protein: recombinant; tags: N-terminal GST; dsDNA, one strand shown
# T1 sequence: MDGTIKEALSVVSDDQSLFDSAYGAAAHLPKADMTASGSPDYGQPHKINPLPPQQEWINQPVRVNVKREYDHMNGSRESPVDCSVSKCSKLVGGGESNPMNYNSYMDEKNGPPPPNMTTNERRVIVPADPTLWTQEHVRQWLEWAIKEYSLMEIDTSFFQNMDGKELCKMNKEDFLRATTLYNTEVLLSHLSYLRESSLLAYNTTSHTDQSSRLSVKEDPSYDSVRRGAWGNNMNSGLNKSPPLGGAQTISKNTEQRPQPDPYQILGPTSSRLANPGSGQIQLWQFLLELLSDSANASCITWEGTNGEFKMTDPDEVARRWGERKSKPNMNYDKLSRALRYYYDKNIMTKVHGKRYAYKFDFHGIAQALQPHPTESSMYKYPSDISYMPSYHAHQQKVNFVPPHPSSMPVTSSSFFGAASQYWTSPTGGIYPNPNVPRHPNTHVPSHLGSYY
# Method in brief: (§1)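 Human transcription factors fused to GST were expressed in yeast, captured on glutathione beads, given DNA barcodes and pooled with a GST-only negative control. Pools were incubated with 200 nmole of a 16-mer random double-stranded DNA library in Tris/NaCl/DTT/glycerol buffer at room temperature for 30 min. They were then washed, crosslinked with 0.1% formaldehyde, proximity-ligated (BsaI/T4 ligase, 1 h, 37 °C), PCR-amplified and sequenced on an Illumina NextSeq500. Binding signal is each 6-mer's read frequency for a factor divided by its frequency for the GST control.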
# ELK1 = target: T2, ELK1 (Homo sapiens, UniProt P19419 1-428); details: protein: recombinant; tags: N-terminal GST; dsDNA, one strand shown
# T2 sequence: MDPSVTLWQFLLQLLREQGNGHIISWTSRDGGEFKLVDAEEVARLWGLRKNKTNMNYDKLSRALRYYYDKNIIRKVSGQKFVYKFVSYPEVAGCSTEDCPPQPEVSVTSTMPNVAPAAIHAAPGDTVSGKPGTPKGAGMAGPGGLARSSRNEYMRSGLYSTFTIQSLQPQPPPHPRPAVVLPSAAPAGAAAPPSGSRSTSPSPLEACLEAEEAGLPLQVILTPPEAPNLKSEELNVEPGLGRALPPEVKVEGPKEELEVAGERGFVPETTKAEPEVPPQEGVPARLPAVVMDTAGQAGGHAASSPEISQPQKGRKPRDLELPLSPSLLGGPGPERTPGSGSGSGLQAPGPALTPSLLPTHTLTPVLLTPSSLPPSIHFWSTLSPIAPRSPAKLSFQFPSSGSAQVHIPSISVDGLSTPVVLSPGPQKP
# Method in brief: as §1
# GABPA = target: T3, GABPA (Homo sapiens, UniProt Q06546 1-454); details: protein: recombinant; tags: N-terminal GST; dsDNA, one strand shown
# T3 sequence: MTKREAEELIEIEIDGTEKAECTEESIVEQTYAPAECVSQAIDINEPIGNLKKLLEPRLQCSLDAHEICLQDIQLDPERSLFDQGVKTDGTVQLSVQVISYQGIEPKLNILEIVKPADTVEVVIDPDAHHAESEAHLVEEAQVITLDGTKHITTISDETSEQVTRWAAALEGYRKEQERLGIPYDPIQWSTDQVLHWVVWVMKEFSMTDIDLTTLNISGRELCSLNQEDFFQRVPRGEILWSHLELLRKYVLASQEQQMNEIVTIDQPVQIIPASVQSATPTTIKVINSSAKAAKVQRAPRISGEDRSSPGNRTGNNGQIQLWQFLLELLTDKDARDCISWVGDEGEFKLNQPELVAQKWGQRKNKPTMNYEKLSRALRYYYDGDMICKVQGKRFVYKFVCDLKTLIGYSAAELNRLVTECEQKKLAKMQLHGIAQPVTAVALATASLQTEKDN
# Method in brief: as §1
# ERG = target: T4, ERG (Homo sapiens, UniProt P11308 1-479); details: protein: recombinant; tags: N-terminal GST; dsDNA, one strand shown
# T4 sequence: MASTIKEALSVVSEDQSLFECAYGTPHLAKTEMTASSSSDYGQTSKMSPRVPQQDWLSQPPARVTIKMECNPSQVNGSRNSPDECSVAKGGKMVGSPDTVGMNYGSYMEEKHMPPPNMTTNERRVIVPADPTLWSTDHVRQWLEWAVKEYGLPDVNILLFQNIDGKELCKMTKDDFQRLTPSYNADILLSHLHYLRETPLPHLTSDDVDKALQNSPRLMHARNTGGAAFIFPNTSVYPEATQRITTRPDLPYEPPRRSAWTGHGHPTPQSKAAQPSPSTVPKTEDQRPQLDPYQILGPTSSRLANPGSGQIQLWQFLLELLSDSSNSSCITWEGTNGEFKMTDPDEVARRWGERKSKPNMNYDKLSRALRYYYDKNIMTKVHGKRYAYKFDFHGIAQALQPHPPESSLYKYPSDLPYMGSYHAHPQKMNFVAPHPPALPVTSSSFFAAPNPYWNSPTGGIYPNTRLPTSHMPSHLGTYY
# Method in brief: as §1
# ELF1 = ELF1 (Homo sapiens, UniProt P32519 1-619); details: protein: recombinant; tags: N-terminal GST; dsDNA, one strand shown
# Method in brief: as §1
# EHF = target: T5, EHF (Homo sapiens, UniProt Q9NZC4 1-300); details: protein: recombinant; tags: N-terminal GST; dsDNA, one strand shown
# T5 sequence: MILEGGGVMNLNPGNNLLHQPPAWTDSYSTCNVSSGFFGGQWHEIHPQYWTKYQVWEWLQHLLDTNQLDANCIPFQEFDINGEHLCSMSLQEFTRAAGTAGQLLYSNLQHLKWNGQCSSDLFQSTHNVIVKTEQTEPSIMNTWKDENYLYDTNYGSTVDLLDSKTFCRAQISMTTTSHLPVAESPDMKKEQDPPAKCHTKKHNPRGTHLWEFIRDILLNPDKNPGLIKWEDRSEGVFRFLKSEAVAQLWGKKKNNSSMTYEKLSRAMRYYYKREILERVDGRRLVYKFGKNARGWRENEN
# Method in brief: as §1
# SPI1 = SPI1 (Homo sapiens, UniProt P17947 1-270); details: protein: recombinant; tags: N-terminal GST; dsDNA, one strand shown
# Method in brief: as §1
# SPIB = SPIB (Homo sapiens, UniProt Q01892 1-262); details: protein: recombinant; tags: N-terminal GST; dsDNA, one strand shown
# Method in brief: as §1
# ELK3 = target: T6, ELK3 (Homo sapiens, UniProt P41970 1-407); details: protein: recombinant; tags: N-terminal GST; dsDNA, one strand shown
# T6 sequence: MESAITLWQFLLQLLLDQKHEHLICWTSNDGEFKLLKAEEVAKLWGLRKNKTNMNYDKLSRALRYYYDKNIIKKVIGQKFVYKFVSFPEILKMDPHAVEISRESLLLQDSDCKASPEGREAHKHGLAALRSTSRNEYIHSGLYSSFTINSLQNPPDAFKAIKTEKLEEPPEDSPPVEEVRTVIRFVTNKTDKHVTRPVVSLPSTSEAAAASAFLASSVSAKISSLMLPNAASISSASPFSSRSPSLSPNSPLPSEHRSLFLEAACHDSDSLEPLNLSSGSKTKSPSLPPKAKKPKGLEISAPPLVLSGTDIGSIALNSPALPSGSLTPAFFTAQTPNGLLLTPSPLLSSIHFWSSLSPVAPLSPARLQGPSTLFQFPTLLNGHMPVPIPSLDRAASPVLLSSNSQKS
# Method in brief: as §1
# FEV = target: T7, FEV (Homo sapiens, UniProt Q99581 1-238); details: protein: recombinant; tags: N-terminal GST; dsDNA, one strand shown
# T7 sequence: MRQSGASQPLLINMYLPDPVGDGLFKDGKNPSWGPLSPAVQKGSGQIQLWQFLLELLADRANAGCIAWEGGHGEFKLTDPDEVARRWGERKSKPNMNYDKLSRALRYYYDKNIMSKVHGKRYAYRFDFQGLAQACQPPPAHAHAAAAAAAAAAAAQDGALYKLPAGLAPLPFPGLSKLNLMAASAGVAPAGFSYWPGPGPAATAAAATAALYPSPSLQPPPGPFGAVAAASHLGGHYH
# Method in brief: as §1
# ETV5 = ETV5 (Homo sapiens, UniProt P41161 1-510); details: protein: recombinant; tags: N-terminal GST; dsDNA, one strand shown
# Method in brief: as §1
# HSF1 = HSF1 (Homo sapiens, UniProt Q00613 1-529); details: protein: recombinant; tags: N-terminal GST; chain copies: 3; dsDNA, one strand shown
# Method in brief: as §1
# SPIC = target: T8, SPIC (Homo sapiens, UniProt Q8N5J4 1-248); details: protein: recombinant; tags: N-terminal GST; dsDNA, one strand shown
# T8 sequence: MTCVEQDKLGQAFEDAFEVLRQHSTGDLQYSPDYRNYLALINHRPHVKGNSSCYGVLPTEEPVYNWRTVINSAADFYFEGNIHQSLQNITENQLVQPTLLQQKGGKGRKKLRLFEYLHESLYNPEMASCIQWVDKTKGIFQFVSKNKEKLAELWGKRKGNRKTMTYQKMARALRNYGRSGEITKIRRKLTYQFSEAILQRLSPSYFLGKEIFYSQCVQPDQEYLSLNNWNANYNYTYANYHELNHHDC
# Method in brief: as §1
# ELF4 = ELF4 (Homo sapiens, UniProt Q99607 1-663); details: protein: recombinant; tags: N-terminal GST; dsDNA, one strand shown
# Method in brief: as §1
# ELK4 = target: T9, ELK4 (Homo sapiens, UniProt P28324-2 1-405); details: protein: recombinant; tags: N-terminal GST; dsDNA, one strand shown
# T9 sequence: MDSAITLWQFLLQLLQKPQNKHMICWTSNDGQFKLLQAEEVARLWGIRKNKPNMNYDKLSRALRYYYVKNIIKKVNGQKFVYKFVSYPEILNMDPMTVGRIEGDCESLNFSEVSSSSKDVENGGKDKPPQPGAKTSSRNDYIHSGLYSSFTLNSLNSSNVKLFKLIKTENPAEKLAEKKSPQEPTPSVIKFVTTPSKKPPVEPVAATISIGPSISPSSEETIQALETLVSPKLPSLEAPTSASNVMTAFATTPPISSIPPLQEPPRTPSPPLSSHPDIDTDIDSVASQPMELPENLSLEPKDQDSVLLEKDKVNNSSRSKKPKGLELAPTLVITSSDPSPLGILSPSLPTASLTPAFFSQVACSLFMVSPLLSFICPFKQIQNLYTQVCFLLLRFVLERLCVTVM
# Method in brief: as §1
# ETV2 = target: T10, ETV2 (Homo sapiens, UniProt O00321 1-342); details: protein: recombinant; tags: N-terminal GST; dsDNA, one strand shown
# T10 sequence: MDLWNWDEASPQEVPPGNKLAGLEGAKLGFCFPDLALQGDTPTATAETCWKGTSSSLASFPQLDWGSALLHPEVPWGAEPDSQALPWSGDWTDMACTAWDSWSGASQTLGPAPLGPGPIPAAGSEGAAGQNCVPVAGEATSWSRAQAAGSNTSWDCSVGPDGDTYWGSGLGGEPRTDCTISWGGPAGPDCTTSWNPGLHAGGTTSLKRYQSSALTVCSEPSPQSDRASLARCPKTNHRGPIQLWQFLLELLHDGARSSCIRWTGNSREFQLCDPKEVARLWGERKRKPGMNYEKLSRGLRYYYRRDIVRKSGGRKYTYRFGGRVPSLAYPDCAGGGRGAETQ
# Method in brief: as §1
# ELF3 = target: T11, ELF3 (Homo sapiens, UniProt P78545 1-371); details: protein: recombinant; tags: N-terminal GST; dsDNA, one strand shown
# T11 sequence: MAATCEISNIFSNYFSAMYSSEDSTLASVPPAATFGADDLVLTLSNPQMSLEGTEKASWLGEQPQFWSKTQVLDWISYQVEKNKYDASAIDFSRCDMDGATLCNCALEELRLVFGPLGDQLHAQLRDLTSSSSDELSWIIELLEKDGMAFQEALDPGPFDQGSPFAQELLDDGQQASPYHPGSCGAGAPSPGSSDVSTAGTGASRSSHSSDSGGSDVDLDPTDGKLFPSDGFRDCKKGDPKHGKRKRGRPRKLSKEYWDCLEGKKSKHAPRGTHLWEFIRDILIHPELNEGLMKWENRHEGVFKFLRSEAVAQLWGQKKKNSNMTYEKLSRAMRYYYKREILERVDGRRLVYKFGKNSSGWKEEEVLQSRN
# Method in brief: as §1
# CRX = CRX (Homo sapiens, UniProt O43186 1-299); details: protein: recombinant; tags: N-terminal GST; dsDNA, one strand shown
# Method in brief: as §1
# ETV1 = ETV1 (Homo sapiens, UniProt P50549 1-477); details: protein: recombinant; tags: N-terminal GST; dsDNA, one strand shown
# Method in brief: as §1
# Chain of CRX (O43186 whole entry): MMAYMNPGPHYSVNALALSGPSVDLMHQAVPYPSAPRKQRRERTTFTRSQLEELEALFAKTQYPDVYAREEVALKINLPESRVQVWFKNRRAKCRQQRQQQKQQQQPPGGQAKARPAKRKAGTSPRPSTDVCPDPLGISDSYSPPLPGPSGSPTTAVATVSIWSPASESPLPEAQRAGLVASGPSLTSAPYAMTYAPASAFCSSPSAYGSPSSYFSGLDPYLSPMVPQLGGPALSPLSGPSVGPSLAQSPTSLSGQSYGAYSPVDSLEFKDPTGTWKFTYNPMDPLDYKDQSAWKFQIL
# Chain of ETV1 (P50549 whole entry): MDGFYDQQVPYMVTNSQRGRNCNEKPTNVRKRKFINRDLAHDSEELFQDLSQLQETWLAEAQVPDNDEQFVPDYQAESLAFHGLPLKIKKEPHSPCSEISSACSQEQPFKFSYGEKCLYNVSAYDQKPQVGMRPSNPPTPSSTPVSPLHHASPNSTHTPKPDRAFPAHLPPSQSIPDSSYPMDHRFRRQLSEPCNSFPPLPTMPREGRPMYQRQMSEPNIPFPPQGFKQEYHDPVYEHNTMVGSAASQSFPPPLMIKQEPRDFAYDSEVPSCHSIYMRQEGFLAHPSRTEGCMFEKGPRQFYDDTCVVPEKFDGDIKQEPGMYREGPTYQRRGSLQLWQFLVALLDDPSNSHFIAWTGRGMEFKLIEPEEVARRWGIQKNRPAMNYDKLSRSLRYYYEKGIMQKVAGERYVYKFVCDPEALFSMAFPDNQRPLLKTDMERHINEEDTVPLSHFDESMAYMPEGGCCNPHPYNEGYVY
# Chain of HSF1 (Q00613 whole entry): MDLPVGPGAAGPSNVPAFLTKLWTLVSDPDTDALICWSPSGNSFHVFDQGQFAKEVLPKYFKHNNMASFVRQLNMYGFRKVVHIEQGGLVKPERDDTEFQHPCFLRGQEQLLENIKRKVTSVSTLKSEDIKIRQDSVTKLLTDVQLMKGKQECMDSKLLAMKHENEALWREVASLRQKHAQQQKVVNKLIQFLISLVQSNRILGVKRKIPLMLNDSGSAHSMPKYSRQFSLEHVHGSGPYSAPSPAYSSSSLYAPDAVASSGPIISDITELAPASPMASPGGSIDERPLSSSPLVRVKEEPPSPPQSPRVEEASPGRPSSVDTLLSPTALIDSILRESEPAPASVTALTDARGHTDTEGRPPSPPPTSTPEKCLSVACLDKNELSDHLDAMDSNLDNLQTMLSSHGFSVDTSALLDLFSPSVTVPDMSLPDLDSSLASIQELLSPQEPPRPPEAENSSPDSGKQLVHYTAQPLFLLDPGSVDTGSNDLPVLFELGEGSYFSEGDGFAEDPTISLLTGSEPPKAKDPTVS
# Chain of ETV5 (P41161 whole entry): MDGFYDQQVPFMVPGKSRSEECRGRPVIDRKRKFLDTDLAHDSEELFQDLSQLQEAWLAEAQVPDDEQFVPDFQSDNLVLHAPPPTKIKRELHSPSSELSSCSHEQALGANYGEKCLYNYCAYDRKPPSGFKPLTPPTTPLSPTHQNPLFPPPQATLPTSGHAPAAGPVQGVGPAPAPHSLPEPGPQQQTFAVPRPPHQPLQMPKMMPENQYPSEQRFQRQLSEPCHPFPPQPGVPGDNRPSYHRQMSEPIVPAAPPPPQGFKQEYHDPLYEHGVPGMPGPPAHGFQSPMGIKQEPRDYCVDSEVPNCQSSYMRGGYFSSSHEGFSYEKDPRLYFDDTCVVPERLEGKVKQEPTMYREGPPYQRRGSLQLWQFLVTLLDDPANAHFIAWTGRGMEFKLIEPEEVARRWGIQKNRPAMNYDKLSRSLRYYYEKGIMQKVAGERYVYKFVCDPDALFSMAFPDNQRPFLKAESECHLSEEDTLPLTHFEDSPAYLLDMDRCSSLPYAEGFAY
# Chain of SPIB (Q01892 whole entry): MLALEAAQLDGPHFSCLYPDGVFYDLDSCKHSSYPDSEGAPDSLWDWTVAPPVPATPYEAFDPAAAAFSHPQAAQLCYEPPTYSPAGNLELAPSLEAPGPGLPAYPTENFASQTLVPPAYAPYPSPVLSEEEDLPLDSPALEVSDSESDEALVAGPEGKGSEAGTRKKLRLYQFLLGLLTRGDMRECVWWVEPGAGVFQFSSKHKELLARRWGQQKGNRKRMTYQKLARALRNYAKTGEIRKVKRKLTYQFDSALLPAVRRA
# Chain of ELF1 (P32519 whole entry): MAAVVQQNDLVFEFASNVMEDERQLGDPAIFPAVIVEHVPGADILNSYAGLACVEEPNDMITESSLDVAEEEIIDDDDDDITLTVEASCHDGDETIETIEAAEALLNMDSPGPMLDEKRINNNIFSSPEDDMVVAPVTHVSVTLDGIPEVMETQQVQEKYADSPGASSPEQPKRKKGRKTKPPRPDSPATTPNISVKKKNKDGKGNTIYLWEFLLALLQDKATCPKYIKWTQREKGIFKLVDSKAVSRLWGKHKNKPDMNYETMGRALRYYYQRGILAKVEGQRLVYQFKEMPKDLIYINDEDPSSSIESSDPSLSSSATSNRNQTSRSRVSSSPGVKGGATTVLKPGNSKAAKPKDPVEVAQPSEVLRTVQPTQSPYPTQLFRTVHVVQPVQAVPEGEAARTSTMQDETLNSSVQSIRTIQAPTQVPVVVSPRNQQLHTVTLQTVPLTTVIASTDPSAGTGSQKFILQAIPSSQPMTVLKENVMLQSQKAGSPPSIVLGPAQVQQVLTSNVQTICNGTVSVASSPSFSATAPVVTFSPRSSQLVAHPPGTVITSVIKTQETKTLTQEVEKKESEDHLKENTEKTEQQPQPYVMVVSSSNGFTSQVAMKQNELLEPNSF
# Chain of ELF4 (Q99607 whole entry): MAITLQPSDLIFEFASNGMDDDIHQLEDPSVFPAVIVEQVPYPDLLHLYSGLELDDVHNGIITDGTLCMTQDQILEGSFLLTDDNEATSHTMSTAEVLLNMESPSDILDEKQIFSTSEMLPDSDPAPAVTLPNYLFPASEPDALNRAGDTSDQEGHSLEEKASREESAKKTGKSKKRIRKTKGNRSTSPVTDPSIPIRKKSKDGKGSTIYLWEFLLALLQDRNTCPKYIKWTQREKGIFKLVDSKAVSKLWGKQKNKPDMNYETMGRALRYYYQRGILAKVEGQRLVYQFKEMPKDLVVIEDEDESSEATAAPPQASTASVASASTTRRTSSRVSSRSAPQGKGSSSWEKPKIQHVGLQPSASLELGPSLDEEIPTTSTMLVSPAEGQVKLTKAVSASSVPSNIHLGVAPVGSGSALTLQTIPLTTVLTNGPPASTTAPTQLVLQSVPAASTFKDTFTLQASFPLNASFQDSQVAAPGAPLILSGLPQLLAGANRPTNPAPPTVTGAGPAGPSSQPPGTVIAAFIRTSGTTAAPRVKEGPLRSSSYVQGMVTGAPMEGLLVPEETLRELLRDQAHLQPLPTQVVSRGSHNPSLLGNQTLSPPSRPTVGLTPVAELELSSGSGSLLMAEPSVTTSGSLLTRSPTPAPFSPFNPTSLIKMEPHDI
sequence,measurement,setting,value
TTATAT,binding signal,FLI1,"1.26 fold enrichment (6-mer frequency, TF over GST control)"
same,binding signal,ELK1,"1.42 fold enrichment (6-mer frequency, TF over GST control)"
same,binding signal,GABPA,"1.39 fold enrichment (6-mer frequency, TF over GST control)"
same,binding signal,ERG,"1.4 fold enrichment (6-mer frequency, TF over GST control)"
same,binding signal,ELF1,"1.34 fold enrichment (6-mer frequency, TF over GST control)"
same,binding signal,EHF,"1.41 fold enrichment (6-mer frequency, TF over GST control)"
same,binding signal,SPI1,"1.32 fold enrichment (6-mer frequency, TF over GST control)"
same,binding signal,SPIB,"1.51 fold enrichment (6-mer frequency, TF over GST control)"
same,binding signal,ELK3,"1.18 fold enrichment (6-mer frequency, TF over GST control)"
same,binding signal,FEV,"1.33 fold enrichment (6-mer frequency, TF over GST control)"
same,binding signal,ETV5,"1.26 fold enrichment (6-mer frequency, TF over GST control)"
same,binding signal,HSF1,"1.76 fold enrichment (6-mer frequency, TF over GST control)"
same,binding signal,SPIC,"1.44 fold enrichment (6-mer frequency, TF over GST control)"
same,binding signal,ELF4,"1.34 fold enrichment (6-mer frequency, TF over GST control)"
same,binding signal,ELK4,"1.45 fold enrichment (6-mer frequency, TF over GST control)"
same,binding signal,ETV2,"1.46 fold enrichment (6-mer frequency, TF over GST control)"
same,binding signal,ELF3,"1.44 fold enrichment (6-mer frequency, TF over GST control)"
same,binding signal,CRX,"2.47 fold enrichment (6-mer frequency, TF over GST control)"
same,binding signal,ETV1,"1.34 fold enrichment (6-mer frequency, TF over GST control)"
